Screening data: PubChem, Broad Institute
Mot1-301 SUMO = inhibitors of SUMOylation pathway: yeast Mot1-301 growth rescue. growth rescue, % at 18.8 µM. AID 2716. hit rate 1% among 320,000. S. cerevisiae Mot1-301 growth rescue, ATP luminescence, 38.5C; percent above DMSO median, 100 means doubled;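 active = every valid replicate shows activation above 250% relative to neutral control wells; inactive = the rest, any valid replicate at or below 250%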;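 note: OY570 slx delta 5 strain wells were the positive control but not used for scaling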
HIF activator = HIF pathway transcriptional activation. U2OS HRE-luciferase reporter, luminescence; normalized: DMSO 0%, desferrioxamine 100%. activation, % at 7.5 µM (by protocol). hit rate 0.32% among 300,000;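 active = mean activation of at least 10% of the iron chelator positive control signal, with at least half of replicates also reaching 10%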
ALR inh = inhibitors of human sulfhydryl oxidase ALR | P55789 | hit rate 3.8% among 290,000 | inhibition, % (no concentration beside the values) | purified ALR, DTT oxidation, H2O2 HRP-luminol luminescence | AID 485317;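 active = mean replicate inhibition above about 79%, with every replicate also reaching it, limit read from the data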
Target sequence (P55789 whole entry, looked up): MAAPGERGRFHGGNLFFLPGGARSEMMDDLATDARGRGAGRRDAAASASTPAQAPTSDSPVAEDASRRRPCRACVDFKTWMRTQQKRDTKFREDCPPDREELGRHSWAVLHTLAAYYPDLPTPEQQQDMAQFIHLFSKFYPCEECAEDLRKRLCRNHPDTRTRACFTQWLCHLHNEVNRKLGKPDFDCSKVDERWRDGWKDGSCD
AI-2 QS mod = modulators of Vibrio harveyi AI-2 quorum sensing system | Vibrio harveyi JMH597 AI-2 luminescence/OD600 ratio, 9 h; active compounds read low; strain lacks LuxN and CqsS sensors; 0 = neutral-control median | activity change, % at 7.5 µM | hit rate 0.4% among 300,000; in the data active = activity change below about -75%, passing the limit was not always enough;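 note: luminescence divided by OD600 gain over 9 h not by final OD600 alone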
* = called active by the depositor; . = no result shown. The list is not random: actives were taken first. Their share in the collection is about 4.8%.

SMILES | Mot1-301 SUMO | HIF activator | ALR inh | AI-2 QS mod
CSc1ccc(C(=O)C2CCCN(C(=O)c3cc4cc(F)ccc4[nH]3)C2)cc1 (stereo unspecified) | 447* | 1 | 4 | 13
Cc1occc1-c1nnc(SCC(=O)N2CCN(c3ccc(F)cc3)CC2)n1C | 0 | 0 | 18 | 3
COc1cccc(/C=C2\Oc3cc(OCC(=O)N4Cc5ccccc5C[C@H]4C(=O)O)ccc3C2=O)c1 | -6 | 0 | 99* | 29
Cc1ccc(C2Nc3ccccc3NC3=C2C(=O)CC(C)(C)C3)c(O)c1 (stereo unspecified) | 1 | 0 | 63 | .
O=C(Nc1nnc(SCc2ccccn2)s1)C1CC(=O)N(c2ccc(F)cc2)C1 (stereo unspecified) | 6 | 0 | -4 | 24
Cc1ccc(NC2CCCN(C(=O)c3cc4ncccn4n3)C2)cc1C (stereo unspecified) | 9 | 0 | 83* | 31
COc1cc(/C=C(\CC(=O)O)c2nc3ccccc3s2)cc(OC)c1O | 1 | -1 | 100* | 17
Cc1cc(Nc2ccccc2C(=O)O)n(-c2cccc(Cl)c2)n1 | 11 | 0 | 98* | 35
CC(=O)Nc1cccc(-c2nn[nH]n2)c1 | 15 | -1 | . | 13
CC(NC(=O)c1ccc(N(C)C)cc1)C(c1cccs1)N1CCN(C)CC1 (stereo unspecified) | 1 | 0 | 78* | 22
Cn1cnnc1SCC(=O)c1ccc(OC(F)F)cc1 | -12 | -1 | 32 | 12
O=C(NCc1ccco1)c1cc(-c2cccs2)on1 | 5 | 21* | 8 | -16
COc1ccccc1N1CCN(C2CCCN(C(=O)CCc3cnccn3)C2)CC1 (stereo unspecified) | 3 | 0 | 54 | 7
CC1Cc2cc(S(=O)(=O)NCCc3ccccc3)ccc2N1C(=O)C1CC1 (stereo unspecified) | 10 | 0 | 4 | 2
COc1cc([C@H]2Oc3cc([C@H]4Oc5cc(O)cc(O)c5C(=O)[C@@H]4O)ccc3O[C@@H]2CO)ccc1O | 26 | 0 | 99* | 4
CC(=O)Nc1ccc(NC(=O)c2ccc3c(c2)CCN3S(C)(=O)=O)cc1 | 136 | 3 | -5 | 0
COc1ccc(CNC(=S)Nc2ccc3nc(N4CCOCC4)cc(C)c3c2)cc1 | 241 | 0 | 99* | 14
C[C@@H]1CN([C@H](C)CO)C(=O)Cc2cc(NC(=O)Nc3ccccc3)ccc2O[C@@H]1CN(C)C(=O)Nc1ccc2c(c1)OCO2 | -5 | . | -11 | .
Cn1c(=O)[nH]c(=O)c2c1nc(Br)n2CC(O)COCc1ccccc1 (stereo unspecified) | -7 | 0 | 91* | 9
COc1cc(/C=C2\SC(=S)N(NS(=O)(=O)c3ccc(C)cc3)C2=O)ccc1O | -9 | 0 | 99* | 136
N#Cc1cnn2cc(-c3ncc(C(F)(F)F)cc3Cl)cnc12 | -6 | 1 | 85* | 13
COc1ccccc1NC(=O)CCCN1C(=O)C(c2ccccc2)Oc2cccnc21 (stereo unspecified) | -18 | -1 | -1 | 1
C[C@H](CO)N1C[C@H](C)[C@@H](CN(C)Cc2ccc(C(=O)Nc3ccccc3N)cc2)Oc2c(NC(=O)C3CCCCC3)cccc2C1=O | -13 | . | -3 | .
COc1cc(NC(=O)CSc2ccccc2)c(C(=O)O)cc1OC | -11 | 0 | -1 | 3
COc1ccccc1N1CCN(C/C=C/c2ccc(N(C)C)cc2)CC1 | 66 | 0 | 99* | 10
SMILES | Mot1-301 SUMO | HIF activator | ALR inh | AI-2 QS mod
Cc1cccc(NC(=S)NCCc2ccccn2)c1 | -4 | 0 | 1 | 15
CC(=O)OCCCNc1cc(SCc2ccco2)c2nonc2c1[N+](=O)[O-] | -14 | -9 | 90* | 34
O=C(O)c1ccc(-n2c(/C=C/c3cccc([N+](=O)[O-])c3)nc3ccccc3c2=O)cc1 | 4 | -23 | 90* | 26
CCc1ccccc1Nc1nc(N)nc(COC(=O)CCC(=O)c2ccc(F)cc2)n1 | 17 | . | . | .
O=C(NNC(=O)C1CCCC1)c1cc([N+](=O)[O-])cc([N+](=O)[O-])c1 | -3 | . | . | .
COc1ccccc1N1CCN(/N=C\c2sccc2C)CC1 | -19 | 2 | 95* | 12
O=C(NCc1ccccc1)C(=O)c1cn(CC(=O)N2CCOCC2)c2ccccc12 | 15 | 197* | 3 | 6
CCN(CC)c1ccc(/C=N/NC(=S)NCc2ccco2)cc1 | 9 | 1 | 99* | 1
O=C(CSc1ccsc1[N+](=O)[O-])Nc1cc(F)ccc1F | . | 0 | . | 7
CN(C)c1ccc(/C=N/NC(=O)COc2ccccc2)cc1 | 83 | 1 | . | 20
CC(=O)N1c2ccccc2Sc2ccccc21 | -7 | -2 | -3 | -5
O=C(O)CSCC(=O)Nc1ccc(-c2nc3ccccc3s2)cc1 | -22 | 2 | 99* | 20
CSc1ncccc1C(=O)Nc1cccc(S(=O)(=O)N2CCCCC2)c1 | -17 | . | -1 | .
Cc1ccc(CSCC(=O)Nc2ccc(N3CCOCC3)cc2N2CCOCC2)cc1 | 11 | 0 | 98* | 34
Cc1ccc(C(NC(=O)c2ccccc2)C(Cl)Cl)cc1 (stereo unspecified) | 20 | 1 | -1 | 17
COC(=O)c1ccc(CSc2nc3ccc(C)cc3[nH]2)o1 | -4 | 1 | 95* | 17
COc1cccc(CC(=O)n2nc(N)c3cc4ccc(OC)cc4nc32)c1 | -6 | -1 | -4 | 13
COc1ccccc1OCC(=O)NCC1CCCN(Cc2cnn(C(C)C)c2)C1 (stereo unspecified) | 2 | 0 | -10 | 12
COc1ccc(C(=O)NCc2ccncc2)cc1S(=O)(=O)NCc1ccc(Cl)cc1 | -31 | . | . | .
COc1ccc(NC2CCCN(C(=O)CCOc3ccccc3)C2)cc1 (stereo unspecified) | -14 | 0 | 99* | 21
Cc1ccc(-c2csc(NC(=O)c3ccc([N+](=O)[O-])o3)n2)cc1 | 52 | 1 | -14 | -158*
O=C(CN1CCOCC1)N/N=C/c1ccccc1 | -5 | 0 | 3 | 25
NC(=O)c1ccc(NC(=O)COC(=O)CC2Sc3ccccc3NC2=O)cc1 (stereo unspecified) | -1 | . | 5 | .
c1ccc(-c2nc3ccccn3c2NCc2ccc3c(c2)OCO3)cc1 | -1 | 1 | 81* | 32
COc1ccc(CCNC(=O)CS(=O)Cc2nc(-c3cccs3)oc2C)cc1OC (stereo unspecified) | 3 | 0 | 99* | 22
Cc1csc(Nc2nc(N)c(C(=O)Nc3cc(Cl)ccc3F)o2)n1 | 70 | -1 | 2 | -11
O=C(Cc1ccc(N2CCNC2=O)cc1)N1CCCC(Nc2ccc(F)c(F)c2)C1 (stereo unspecified) | -15 | 1 | 20 | 0
Cc1ccc(S(=O)(=O)c2cc3ccccc3nc2N)cc1 | -5 | -1 | 25 | 7
